Measurements as given in PubChem BioAssay (NCATS).
Results filed as inconclusive are left out. Where a call stands in place of a potency, no number is given. The source made the active and inactive calls. Calls come from the whole dose curve; as a rule, active = well fitted inhibition curve with a large enough effect; inconclusive = small, poorly fitted or top-dose-only effect, or effect the other way; inactive = flat fitted curve, though single readings scatter.

Target: D(1A) dopamine receptor (Homo sapiens) (UniProt P21728)
Assay: HTS Assay for Allosteric Agonists of the Human D1 Dopamine Receptor: Primary Screen for Antagonists (AID 488983);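 note: calcium flux response to an EC80 dopamine challenge measured with no-wash dye; nearly all actives have a fitted effect of over 65% in size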
Details: D1 receptor cell assay, antagonist mode, qHTS titration; series mostly up to 41.8 µM
Method in brief: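 Calcium-flux read-out in inducible HEK293 T-REx cells expressing D1, dye-loaded 30–90 min at room temperature. Kinetic reads: 180 s after compound (agonist phase), then 180 s after an EC80 dopamine challenge.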
Potency is the fitted concentration of half-maximal effect.

Sequence of D(1A) dopamine receptor (Homo sapiens) (P21728 whole entry, looked up): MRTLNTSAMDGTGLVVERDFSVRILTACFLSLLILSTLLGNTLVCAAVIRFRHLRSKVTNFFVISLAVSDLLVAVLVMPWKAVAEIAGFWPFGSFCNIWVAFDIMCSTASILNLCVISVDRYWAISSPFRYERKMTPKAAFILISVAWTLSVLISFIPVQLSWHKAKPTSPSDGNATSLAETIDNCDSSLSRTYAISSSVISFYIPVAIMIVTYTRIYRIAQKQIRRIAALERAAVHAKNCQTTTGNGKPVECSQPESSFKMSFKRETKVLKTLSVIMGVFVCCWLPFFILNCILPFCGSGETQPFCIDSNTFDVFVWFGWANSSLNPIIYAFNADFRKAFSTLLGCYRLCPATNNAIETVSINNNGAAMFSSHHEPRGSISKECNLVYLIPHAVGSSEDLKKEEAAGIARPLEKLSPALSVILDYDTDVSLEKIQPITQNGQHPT

Compound | Potency
CNC(=O)c1cc2c(cn1)[nH]c1ccccc12 | inactive
O=S(=O)(c1cccc2c(Cl)cccc12)N1CCCNCC1 | inactive
N#CC(C#N)=C(N)/C(C#N)=C/c1ccc(O)cc1 | inactive
CCCn1c(=O)c(C)cn2nc(N)nc12 | inactive
CN(C)S(=O)(=O)c1ccc2c(c1)/C(=C/c1cc3c([nH]1)CCCC3)C(=O)N2 | inactive
CCCCCCCCCC(=O)NC(CN1CCOCC1)[C@H](O)c1ccccc1 (stereo not given in full) | inactive
Cc1cc(Cn2cnc3c2C[C@@H](C(=O)O)N(C(=O)C(c2ccccc2)c2ccccc2)C3)ccc1N | inactive
CN1CC(O)C(O)C(O)C1CO (stereo not given) | inactive
NCCNS(=O)(=O)c1cccc2c(Cl)cccc12 | inactive
Cc1nc2n(c(=O)c1CCN1CCC(c3noc4cc(F)ccc34)CC1)CCCC2O (stereo not given) | 1000 nM (active)
CC(=O)SC1CC2=CC(=O)CC[C@]2(C)C2CC[C@@]3(C)C(CC[C@@]34CCC(=O)O4)C12 (stereo not given in full) | inactive
CCn1c(=O)[nH]c2cc(Cl)c(Cl)cc21 | inactive
N#CC(=C(\N)Sc1ccccc1N)/C(C#N)=C(/N)Sc1ccccc1N | inactive
N[C@H](C(=O)O)[C@H](Cc1ccccc1)C(=O)O | inactive
CSC(=N)N | inactive
CC(C)[C@@H]1CC[C@@H](C)C[C@@H]1P(=O)(c1ccccc1)c1ccccc1 | inactive
Fc1ccc(CN(C2=NCCN2)c2c(Cl)cccc2Cl)cc1 | inactive
COc1cc(CNC(=O)CCCCCCC(C)C)ccc1O | inactive
CN1C2CCC1CC(OC(c1ccccc1)c1ccccc1)C2 (stereo not given) | inactive
COc1ccc(CCn2nnnc2C2(c3ccc(C)cc3)CC2)cc1 | inactive
